For some of these results: Potency and affinity values are given separately.

What all share (parameters): scale not given: direction of the effect not stated beside the values
Assay [1] addresses Protein translocase subunit SecA (Escherichia coli (strain K12)) (UniProt P10408). Description: Assay to Identify E. coli SecA ATPase Inhibitors. The class given is functional. The note with it: 30 µM.
For assay [2], the target named is T1, Ubiquitin-activating enzyme e1, putative (Leishmania donovani (strain BPK282A1)) (UniProt E9BSI1).
T1 sequence (whole entry): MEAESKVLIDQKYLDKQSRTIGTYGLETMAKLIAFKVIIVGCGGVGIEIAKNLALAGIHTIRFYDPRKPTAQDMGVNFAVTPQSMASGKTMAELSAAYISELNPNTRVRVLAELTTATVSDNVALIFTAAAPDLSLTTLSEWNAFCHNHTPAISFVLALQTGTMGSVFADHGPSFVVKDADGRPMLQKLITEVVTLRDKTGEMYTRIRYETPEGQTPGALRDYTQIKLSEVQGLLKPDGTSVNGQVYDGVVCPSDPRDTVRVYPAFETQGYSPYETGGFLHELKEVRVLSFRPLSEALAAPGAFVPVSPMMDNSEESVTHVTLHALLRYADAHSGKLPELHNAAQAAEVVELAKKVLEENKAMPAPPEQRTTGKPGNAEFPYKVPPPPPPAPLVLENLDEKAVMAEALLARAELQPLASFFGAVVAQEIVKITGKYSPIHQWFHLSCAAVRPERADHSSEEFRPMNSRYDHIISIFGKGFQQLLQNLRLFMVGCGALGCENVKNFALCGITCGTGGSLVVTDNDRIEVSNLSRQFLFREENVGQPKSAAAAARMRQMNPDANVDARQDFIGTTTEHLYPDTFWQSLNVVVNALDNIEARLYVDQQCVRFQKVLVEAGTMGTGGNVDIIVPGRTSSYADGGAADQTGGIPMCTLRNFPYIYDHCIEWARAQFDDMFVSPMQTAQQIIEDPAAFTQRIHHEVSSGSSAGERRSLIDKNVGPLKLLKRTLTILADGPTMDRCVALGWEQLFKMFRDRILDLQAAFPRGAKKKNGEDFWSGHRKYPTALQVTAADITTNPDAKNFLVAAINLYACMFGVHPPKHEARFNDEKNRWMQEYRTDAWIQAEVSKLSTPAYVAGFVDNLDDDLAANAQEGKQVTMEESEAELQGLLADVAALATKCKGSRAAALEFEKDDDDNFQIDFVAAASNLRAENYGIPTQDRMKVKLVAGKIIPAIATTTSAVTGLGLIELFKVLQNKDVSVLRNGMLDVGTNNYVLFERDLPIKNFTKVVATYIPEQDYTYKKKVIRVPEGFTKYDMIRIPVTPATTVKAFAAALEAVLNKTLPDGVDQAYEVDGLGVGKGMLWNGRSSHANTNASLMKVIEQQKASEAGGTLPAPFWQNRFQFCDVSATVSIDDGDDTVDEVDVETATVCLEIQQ
Description: Leishmania donovani Ubiquitin Activating Enzyme (LdE1). The class given is functional. The note with it: 30 µM.

In assay [3] the target is AMP-activated protein kinase, AMPK (Homo sapiens) (UniProt P54646+O43741+P54619+Q9UGJ0+Q9Y478+Q13131+Q9UGI9). Description: AMP-dependent Kinase enzyme assay. An in vitro enzyme assay that detects ADP turnover that is directly proportional to AMPK activity. This uses naive AMPK that is activated during the assay with MK-8722. The class given is functional. The note with it: 30 µM.

In assay [4] the target is Sialic acid-binding Ig-like lectin 9 (Homo sapiens) (UniProt Q9Y336). Description: Hs-Siglec9 ALPHAscreen SOP 20170721. The note with it: 10 µM. On the technique in general: Bead proximity is the source of the signal in Alpha formats.
Chain of Sialic acid-binding Ig-like lectin 9 (Homo sapiens) (Q9Y336 whole entry): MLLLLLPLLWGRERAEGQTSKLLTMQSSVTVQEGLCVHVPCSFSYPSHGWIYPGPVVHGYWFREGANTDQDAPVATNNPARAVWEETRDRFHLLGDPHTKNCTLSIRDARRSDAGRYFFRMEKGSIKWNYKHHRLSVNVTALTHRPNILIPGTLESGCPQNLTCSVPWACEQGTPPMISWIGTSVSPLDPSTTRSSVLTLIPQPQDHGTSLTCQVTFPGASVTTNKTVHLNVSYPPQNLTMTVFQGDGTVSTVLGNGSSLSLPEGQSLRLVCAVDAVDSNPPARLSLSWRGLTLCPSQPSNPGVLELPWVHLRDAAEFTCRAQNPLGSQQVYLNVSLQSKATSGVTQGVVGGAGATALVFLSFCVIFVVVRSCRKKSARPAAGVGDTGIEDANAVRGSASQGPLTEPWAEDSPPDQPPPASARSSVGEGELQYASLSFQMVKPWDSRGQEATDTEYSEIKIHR
The subject of assay [5] is Trypanosoma cruzi. Description: Trypanosoma cruzi phosphomannomutase and mannose-1-phosphate guanylyltransferase assay. The class given is functional. The conditions noted are these: 10 µM.
The target of assay [6] is T2, Arginase-2, mitochondrial (Homo sapiens) (UniProt P78540).
T2 sequence (whole entry): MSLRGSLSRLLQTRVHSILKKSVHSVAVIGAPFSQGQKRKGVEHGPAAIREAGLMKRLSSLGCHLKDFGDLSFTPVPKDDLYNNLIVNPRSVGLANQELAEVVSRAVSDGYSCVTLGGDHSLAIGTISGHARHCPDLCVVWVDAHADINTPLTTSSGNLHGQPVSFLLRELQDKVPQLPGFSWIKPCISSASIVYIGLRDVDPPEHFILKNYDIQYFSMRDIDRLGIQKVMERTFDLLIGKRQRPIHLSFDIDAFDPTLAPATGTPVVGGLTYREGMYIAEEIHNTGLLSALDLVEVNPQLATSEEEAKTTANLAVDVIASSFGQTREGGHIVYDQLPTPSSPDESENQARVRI
Description: in vitro enzyme assay to detect the production of urea directly proportional to the activity of Arginase II. Also: in the data most compounds retested in dose-response had high values. In kind it is functional. The conditions noted are these: 33.3 µM.

The target of assay [7] is T3, Proteasome subunit beta (Trypanosoma cruzi) (UniProt O96673).
T3 sequence (whole entry): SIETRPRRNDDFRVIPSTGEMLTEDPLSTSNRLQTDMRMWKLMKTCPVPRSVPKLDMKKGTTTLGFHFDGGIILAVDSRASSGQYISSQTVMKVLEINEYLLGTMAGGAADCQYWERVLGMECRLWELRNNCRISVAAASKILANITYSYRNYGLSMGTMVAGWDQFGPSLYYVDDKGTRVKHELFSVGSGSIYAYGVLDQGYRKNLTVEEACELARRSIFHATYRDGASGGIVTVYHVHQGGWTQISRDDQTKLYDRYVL
Description: Trypanosoma cruzi proteasome chymotrypsin-like activity (TcProtChymo) assay. Also: in the data most compounds retested in dose-response had high values. The note with it: 9.37 µM. In kind it is functional.

Assay [8] is filed under the species Homo sapiens. Nature of the assay: To identify inhibition of the IFN signalling (Jak-Stat) pathway via expression of an eGFP reporter gene under the control of an IFN-stimulated response element (ISRE) containing MxA promoter. In kind it is functional. The conditions noted are these: 30 µM.
The target of assay [9] is T4, Tyrosyl-tRNA synthetase, putative (Trypanosoma cruzi (strain CL Brener)) (UniProt Q4DSP6).
T4 sequence (whole entry): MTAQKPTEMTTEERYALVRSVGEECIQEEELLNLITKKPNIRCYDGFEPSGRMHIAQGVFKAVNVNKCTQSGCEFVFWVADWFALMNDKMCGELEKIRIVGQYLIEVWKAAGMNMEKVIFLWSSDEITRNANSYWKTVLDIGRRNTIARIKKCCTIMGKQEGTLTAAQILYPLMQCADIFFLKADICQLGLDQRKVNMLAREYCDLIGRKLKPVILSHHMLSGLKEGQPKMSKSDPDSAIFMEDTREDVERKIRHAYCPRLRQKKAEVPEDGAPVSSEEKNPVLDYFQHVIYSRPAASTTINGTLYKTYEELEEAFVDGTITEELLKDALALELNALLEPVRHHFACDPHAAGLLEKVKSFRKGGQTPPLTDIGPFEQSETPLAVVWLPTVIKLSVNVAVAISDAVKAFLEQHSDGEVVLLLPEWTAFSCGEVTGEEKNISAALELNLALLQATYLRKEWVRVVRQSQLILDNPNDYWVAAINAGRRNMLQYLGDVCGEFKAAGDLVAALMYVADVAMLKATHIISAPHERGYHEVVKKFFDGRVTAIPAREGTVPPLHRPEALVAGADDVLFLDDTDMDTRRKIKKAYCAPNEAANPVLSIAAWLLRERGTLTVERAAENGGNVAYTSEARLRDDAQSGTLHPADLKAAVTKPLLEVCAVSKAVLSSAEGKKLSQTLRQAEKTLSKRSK
Nature of the assay: Trypanosoma cruzi tyrosyl tRNA synthetase (TcYRS) _High Tyrosine SOP. Also: in the data most compounds retested in dose-response had high values. The conditions noted are these: 30 µM. In kind it is functional.

Assay [10] has as its target T4, Tyrosyl-tRNA synthetase, putative (Trypanosoma cruzi (strain CL Brener)). Nature of the assay: Trypanosoma cruzi tyrosyl tRNA synthetase (TcYRS) SOP. In kind it is functional. The note with it: 30 µM.
Assay [11] concerns the target Chromo domain-containing protein 1 (Saccharomyces cerevisiae (strain ATCC 204508 / S288c) (Baker's yeast)) (UniProt P32657). Nature of the assay: ScCHD-1 Enzyme Inhibition Assay. Also: in the data most compounds retested in dose-response had high values. The conditions noted are these: 30 µM. In kind it is functional.

Chain of Chromo domain-containing protein 1 (Saccharomyces cerevisiae (strain ATCC 204508 / S288c) (Baker's yeast)) (P32657 whole entry, the tested form may be a part): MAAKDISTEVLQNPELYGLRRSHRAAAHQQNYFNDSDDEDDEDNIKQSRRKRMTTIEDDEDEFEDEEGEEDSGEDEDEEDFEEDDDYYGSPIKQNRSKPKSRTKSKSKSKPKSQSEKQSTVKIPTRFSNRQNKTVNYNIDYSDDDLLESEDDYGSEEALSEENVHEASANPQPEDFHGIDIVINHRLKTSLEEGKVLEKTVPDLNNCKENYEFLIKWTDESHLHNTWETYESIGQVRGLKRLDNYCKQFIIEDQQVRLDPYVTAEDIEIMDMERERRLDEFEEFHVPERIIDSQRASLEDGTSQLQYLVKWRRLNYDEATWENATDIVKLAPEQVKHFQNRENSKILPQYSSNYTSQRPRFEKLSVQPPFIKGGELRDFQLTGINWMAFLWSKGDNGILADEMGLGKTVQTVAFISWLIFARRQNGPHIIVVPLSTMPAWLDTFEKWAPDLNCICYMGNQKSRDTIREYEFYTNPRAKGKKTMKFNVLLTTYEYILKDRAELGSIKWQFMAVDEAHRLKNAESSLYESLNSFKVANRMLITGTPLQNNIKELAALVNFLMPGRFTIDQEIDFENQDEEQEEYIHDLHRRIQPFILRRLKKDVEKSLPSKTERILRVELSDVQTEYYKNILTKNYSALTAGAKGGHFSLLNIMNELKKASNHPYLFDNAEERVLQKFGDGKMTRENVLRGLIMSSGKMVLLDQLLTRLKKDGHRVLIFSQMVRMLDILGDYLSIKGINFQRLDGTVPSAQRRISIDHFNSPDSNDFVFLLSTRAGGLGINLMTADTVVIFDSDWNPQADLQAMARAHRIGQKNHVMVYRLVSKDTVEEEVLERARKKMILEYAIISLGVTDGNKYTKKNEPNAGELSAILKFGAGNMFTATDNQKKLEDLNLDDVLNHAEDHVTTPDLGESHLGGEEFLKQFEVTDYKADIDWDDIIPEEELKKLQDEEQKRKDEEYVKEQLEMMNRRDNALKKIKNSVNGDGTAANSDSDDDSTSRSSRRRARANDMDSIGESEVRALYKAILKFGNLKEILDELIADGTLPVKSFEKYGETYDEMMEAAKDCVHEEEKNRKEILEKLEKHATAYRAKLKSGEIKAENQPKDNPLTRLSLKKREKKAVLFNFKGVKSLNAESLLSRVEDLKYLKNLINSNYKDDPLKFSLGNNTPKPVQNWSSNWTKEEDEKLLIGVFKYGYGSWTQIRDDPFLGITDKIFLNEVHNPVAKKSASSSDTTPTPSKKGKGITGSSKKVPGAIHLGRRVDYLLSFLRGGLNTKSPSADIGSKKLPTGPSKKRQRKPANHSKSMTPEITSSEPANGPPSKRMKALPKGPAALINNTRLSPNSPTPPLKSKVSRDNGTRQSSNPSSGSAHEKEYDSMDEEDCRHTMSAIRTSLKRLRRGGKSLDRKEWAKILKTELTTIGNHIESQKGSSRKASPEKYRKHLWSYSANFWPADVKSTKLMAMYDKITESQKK
Chain of Protein translocase subunit SecA (Escherichia coli (strain K12)) (P10408 whole entry): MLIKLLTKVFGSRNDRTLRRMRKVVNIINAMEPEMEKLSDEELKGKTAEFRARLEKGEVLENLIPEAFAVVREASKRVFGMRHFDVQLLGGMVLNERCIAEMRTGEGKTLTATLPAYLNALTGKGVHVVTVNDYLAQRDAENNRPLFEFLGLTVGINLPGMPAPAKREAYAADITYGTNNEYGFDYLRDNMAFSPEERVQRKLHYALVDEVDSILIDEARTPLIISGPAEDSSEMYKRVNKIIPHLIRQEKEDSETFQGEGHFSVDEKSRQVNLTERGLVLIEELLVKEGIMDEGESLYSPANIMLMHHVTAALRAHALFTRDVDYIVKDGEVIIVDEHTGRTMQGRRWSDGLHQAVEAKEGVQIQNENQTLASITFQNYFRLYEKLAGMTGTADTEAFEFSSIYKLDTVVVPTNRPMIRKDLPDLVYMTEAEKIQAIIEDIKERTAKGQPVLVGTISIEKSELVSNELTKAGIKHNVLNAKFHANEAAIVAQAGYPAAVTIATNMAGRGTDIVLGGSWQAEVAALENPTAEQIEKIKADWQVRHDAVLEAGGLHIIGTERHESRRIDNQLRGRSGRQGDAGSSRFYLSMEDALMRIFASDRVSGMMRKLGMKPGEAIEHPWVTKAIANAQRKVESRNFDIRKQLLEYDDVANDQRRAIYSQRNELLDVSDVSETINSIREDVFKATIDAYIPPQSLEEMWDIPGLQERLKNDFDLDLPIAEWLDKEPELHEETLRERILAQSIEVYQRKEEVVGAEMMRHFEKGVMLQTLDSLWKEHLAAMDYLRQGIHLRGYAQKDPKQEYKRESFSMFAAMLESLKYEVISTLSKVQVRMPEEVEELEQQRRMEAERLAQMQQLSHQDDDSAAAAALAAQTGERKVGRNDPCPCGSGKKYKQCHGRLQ

`CS(=O)(=O)N[C@@H]1CCO[C@]2(CCN(C(=O)C3=CCCC3)C2)C1`: the Percent Effect in [1] was -2.88%; in assay [2] it was 13.5%; in assay [3], 3.79%; in assay [4], -4.46%; in assay [5] it was -2.25%; in assay [6], 14.3%. Moreover, the Percent Effect in [7] was 23.2%; in assay [8] it was -15.3%; in [9], 5.41%; in assay [10] it was 12.8%; in assay [11], -3.57%.

`COc1cc(C)sc1C(=O)N1CCC(Nc2cccnc2)CC1`: the Percent Effect in [1] is -6.41%; in assay [2] it was -121%; in assay [3], 0.841%; in assay [4], 37.6%; in [5], 3.17%; in assay [6], 3.19%. For the same molecule, the Percent Effect in [7] came out at 3%; in [8], 5.06%; in assay [9], 8.33%; in [10], 11.1%; in assay [11] it was 0.713%.

For the molecule `CNC(=O)NC(=O)Cn1cc(-c2ccccc2)cn1`, the Percent Effect in [1] was -4.72%; in [2], 6.33%; in assay [3], 12.6%; in assay [4], 5.24%; in assay [5], -5.03%; in assay [6], -1.07%. The Percent Effect was 8.23% in assay [7]; 17.1% in assay [8]; 2.08% in assay [9]; 10.1% in [10]; -4.57% in assay [11].

With `CC(O)CN1CCN(C(=O)c2ccc3c(c2)COC3)CC1` (stereo unspecified), the Percent Effect in assay [1] was -5%; in assay [2], 10.1%; in assay [3], -4.14%; in assay [4], 3.8%; in assay [5], 6.14%; in assay [6] it was -4.18%. Besides, the Percent Effect was 3.19% in assay [7]; -12.6% in [8]; 4.43% in assay [9]; 16.5% in [10]; -13.8% in assay [11].

As for `O=C(CCCc1ccc(F)cc1)N1C[C@@H](CN2CCOCC2)[C@@H](CO)C1`, the Percent Effect was -3.25% in assay [1]; 8.22% in [2]; -1.01% in [3]; -3.8% in assay [4]; -1.57% in [5]; 1.82% in assay [6]. The Percent Effect is 13.7% in assay [7]; -3.47% in assay [8]; 7.53% in assay [9]; 12.5% in assay [10]; -5.62% in assay [11].

Take `Cc1ccccc1CS(=O)(=O)CC(=O)NCc1ccccc1F`: the Percent Effect was -3.68% in [1]; 7.89% in [2]; 11.2% in assay [3]; 7.68% in [4]; 0.292% in [5]; 3.55% in assay [6]. The Percent Effect in assay [7] is 10.6%; in [8] it was 31%; in [9], 4.25%; in assay [10], 13%; in assay [11] it was -2.75%.

With `CC(C)Oc1ccccc1C1CC(=O)Nc2c1cnn2C` (stereo unspecified), the Percent Effect in [1] is -2.1%; in [2], -15.8%; in assay [3] it was 7.56%; in assay [4] it was 5.91%; in [5], -3.21%; in assay [6] it was -7.1%. The Percent Effect in assay [7] is 15.6%; in assay [8] it was 15.6%; in assay [9], -2.13%; in assay [10] it was 2.6%; in [11] it was -0.488%.

For `Cc1noc([C@H]2C[C@@H]3CCN(C(=O)N(C)C)C[C@H]3O2)n1`, the Percent Effect in assay [1] was -0.638%; in assay [2], -2.7%; in [3], 6.92%; in assay [4] it was 9.3%; in assay [5], -2.25%; in assay [6], 0.319%. Besides, the Percent Effect in assay [7] was 15.5%; in assay [8], -7.89%; in assay [9] it was -1.08%; in [10] it was 2.56%; in assay [11], 0.431%.

On to `O=C(COc1cccc2c1CCC2=O)NCCSc1ccccc1`, for which the Percent Effect in assay [1] is -1.44%; in [2], 5.26%; in assay [3] it was 7.61%; in assay [4], -2.93%; in assay [5] it was -2.63%; in assay [6], 10.7%. Also, the Percent Effect in assay [7] is 8.92%; in assay [8], 20.8%; in [9] it was -2.13%; in [10], 7.79%; in assay [11], -5.02%.

For the molecule `COCC1c2c(cnn2CC2CCOCC2)CCN1Cc1ccoc1` (stereo unspecified), the Percent Effect was -3.48% in assay [1]; 8.11% in [2]; 4.63% in assay [3]; 0.649% in [4]; 1.76% in [5]; 4.17% in [6]. The Percent Effect in [7] is 16%; in [8], -5.7%; in [9] it was 10.9%; in assay [10] it was 11%; in [11], -3.93%.

Consider `CN1CCN(C2CCN(CCOc3ccc(F)cc3)CC2)C1=O`, for which the Percent Effect is -8.87% in assay [1]; 2.6% in assay [2]; 0.436% in assay [3]; -4% in [4]; -3.18% in assay [5]; -0.356% in [6]. Besides, the Percent Effect in [7] is 4.05%; in assay [8] it was 37.8%; in [9] it was 0%; in [10], 0%; in assay [11], -7.75%.

Values taken from ChEMBL document CHEMBL3988442, “University of Dundee, Small-Polar-MMV Screening Library” (2021).
